# Source: PubChem BioAssay (NCATS)
# Values joined by “and” are separate entries in the source; they are usually repeats but may differ in a detail not shown here. Equal entries are not always repeated. Inconclusive results are not listed. Unmarked numbers belong to inactive results. Active and inactive are the calls of the source. The call rests on the fitted dose curve; in most records, active means well fitted cell-killing curve with a large enough effect; inconclusive means small, poorly fitted or top-dose-only effect, or effect the other way; inactive means no such curve, though single readings can be large or run the other way.
# Legend:
# [1] = Viability qHTS for spleen associated tyrosine kinase inhibitor (SYKi) naive MV4-11 cells (AID 1963823); further: nearly all actives have a fitted effect of over 40% in size
# Procedure, shortened: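 SYK inhibitor-naive MV4-11 cells, 500 per well, exposed to compounds for 72 hr at 37 C, 5% CO2. Viability read as CellTiter-Glo luminescence after 10 min at room temperature.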
# [2] = Viability qHTS for spleen associated tyrosine kinase inhibitor (SYKi) drug resistant MV4-11 cells (AID 1963824); further: nearly all actives have a fitted effect of over 35% in size
# Procedure, shortened: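 SYK-inhibitor-resistant MV4-11 AML cells were seeded at 500 per well onto compound and cultured 72 hours (37 °C, 5% CO2). CellTiter-Glo was then added, and after 10 min at room temperature, luminescence gave viability.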
# Potency means the concentration at half of the fitted maximal effect.
compound,measurement,setting,value
COc1ccn(C)c(=O)c1C#N,Potency,[1],inactive
CC[C@H]1C2CC3[C@@H]4N(C)c5ccccc5[C@]45C[C@@H]([C@H]2[C@H]5O)N3[C@H]1O,Potency,[1],inactive
CN(CC[C@H](N)CC(=O)N[C@H]1C=C[C@@H](n2ccc(N)nc2=O)O[C@@H]1C(=O)O)C(=N)N,viability (% of control),[1],83.5% [at 9.25 µM]
COC1CC(O[C@H]2CC[C@]3(C=O)C4CC[C@]5(C)[C@@H](C6=CC(=O)OC6)CC[C@]5(O)[C@@H]4CC[C@]3(O)C2)OC(C)C1O[C@@H]1O[C@H](CO)[C@@H](O)[C@H](O)[C@H]1O (stereo partly specified),Potency,[1],86.2 nM (active)
C[C@]12CC[C@H](O[C@@H]3O[C@H](CO)[C@@H](O)[C@H](O)[C@H]3O)CC1=CC[C@@H]1C2CC[C@]2(C)[C@@H](C3=CC(=O)OC3)CC[C@]12O (stereo partly specified),Potency,[1],2730 nM (active)
CC[C@@H]1C[C@H]2CC[C@H](O2)[C@H](C)C(=O)O[C@@H](C)C[C@@H]2CC[C@@H](O2)[C@@H](C)C(=O)O[C@H](C)C[C@H]2CC[C@H](O2)[C@H](C)C(=O)O[C@@H](C)C[C@@H]2CC[C@@H](O2)[C@@H](C)C(=O)O1,Potency,[1],34.3 nM (active)
same,Potency,[2],0.0385 µM (active)
CN1C(=O)[C@@H](Cc2c[nH]c3ccccc23)N=C(c2ccccc2F)c2ccccc21,Potency,[1],20600 nM (active)
CC1=CC2/C=C(\C)CCC(O)C(O)/C=C/C(=O)C23C(=O)NC(CC(C)C)C3C1C (stereo unspecified),Potency,[1],1260 nM (active)
same,Potency,[2],1.42 µM (active)
Cc1sc2c(c1C)C(c1ccc(Cl)cc1)=N[C@@H](CC(N)=O)c1nnc(C)n1-2,Potency,[1],83.3 nM (active)
same,Potency,[2],82 nM (active) and 83.3 nM (active)
COc1cc2cc(c1Cl)N(C)C(=O)C[C@H](OC(=O)C(C)C)[C@]1(C)O[C@@H]1[C@H](C)[C@@H]1C[C@@](O)(NC(=O)O1)[C@H](OC)/C=C/C=C(\C)C2,Potency,[1],inactive
same,Potency,[2],inactive
COC1CC(O[C@H]2CC[C@@]3(C)C(=CCC4C3C(O)[C@@H](O)[C@]3(C)[C@@H](C(C)=O)CC[C@]43O)C2)OC(C)C1OC1CC(OC)C(OC2OC(C)C(O)C(O)C2O)C(C)O1 (stereo partly specified),viability (% of control),[1],67.1% [at 9.25 µM]
same,"viability, % of control",[2],103% [at 9.25 µM]
C=C1C(=O)CC2OC2(C)CC2OC(=O)C(=C)C2C(O)C1OC(=O)/C(C)=C\C (stereo unspecified),Potency,[1],508 nM (active)
same,Potency,[2],0.57 µM (active)
Oc1ccc2[nH]cc(CCCCN3CC=C(c4ccccc4)CC3)c2c1,Potency,[1],8410 nM (active)
same,Potency,[2],10.6 µM (active)
CC(C)(O)/C=C/C(=O)[C@](C)(O)[C@H]1[C@H](O)C[C@@]2(C)[C@@H]3CC=C4[C@@H](C=C(O)C(=O)C4(C)C)[C@]3(C)C(=O)C[C@]12C,Potency,[1],59.6 nM (active)
same,Potency,[2],0.0376 µM (active)
COC1CC(OC2CCC3(C)C(=CCC4C3CCC3(C)C(C(C)OC5OC(COC6OC(CO)C(O)C(O)C6O)C(O)C(O)C5O)CCC43O)C2)OC(C)C1OC1OC(C)C(O)C(OC)C1O (stereo unspecified),viability (% of control),[1],91.8% [at 9.25 µM]
same,"viability, % of control",[2],87.9% [at 9.25 µM]
C=C1C2(C)CC3C(C)(O)C4=CC(=O)OC(C)(C)C4=CCC3(C)C13C(=O)OC(C)C3(O)C2=O (stereo unspecified),Potency,[1],inactive
C=CCC1=C(C)C(OC(=O)C2C(C=C(C)C)C2(C)C)CC1=O (stereo unspecified),Potency,[1],5450 nM (active)
same,Potency,[2],9.69 µM (active)
C[C@]12C/C(=C/O)C(=O)C[C@@H]1CC[C@@H]1[C@@H]2CC[C@@]2(C)[C@H]1CC[C@]2(C)O,Potency,[1],18800 nM (active)
S=C(NC1CCCCC1)N1CCC(c2cnc[nH]2)CC1,Potency,[1],inactive
Cc1ncsc1CCCl,Potency,[1],inactive
same,Potency,[2],inactive
COc1ccc(CCNCc2ccc(OC)c3ccccc23)cc1,Potency,[1],9200 nM (active)
CC(=O)OC1(c2ccccc2)CCN(CCc2ccccc2)CC1,Potency,[1],39300 nM (active)
same,Potency,[2],44.1 µM (active)
Nc1ccn(C[C@@H](CO)OCP(=O)(O)O)c(=O)n1,viability (% of control),[1],57.6% [at 9.25 µM]
same,"viability, % of control",[2],69.1% [at 9.25 µM]
